About 83,000 compounds went through this panel and 20% of them were active in at least one assay; those are over-represented in the sample as a whole.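 Interpretation: 100, growth as untreated; towards 0, rising growth inhibition; 0, no net growth; 0 to -100, cell death. Compounds scoring below 10 were considered active.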 Values without a mark were called inactive. Active and inactive are the calls of the source.

Some test systems named below: SR leukemia; RPMI-8226 leukemia; OVCAR-8 ovarian; OVCAR-5 ovarian; OVCAR-4 ovarian; SK-OV-3 ovarian; IGROV1 ovarian; OVCAR-3 ovarian; HS 578T breast; NCI/ADR-RES ovarian; T-47D breast; BT-549 breast; MDA-MB-435 melanoma; SW-620 colon; MCF7 breast; HCT-116 colon; HCC-2998 colon; KM12 colon.
What all share (assay): NCI-60 one-dose screen, 48 h (100 = growth as untreated, 0 = no growth, -100 = all killed)
Common to all, as to settings: 10 µM unless noted

With `Cn1c(=O)[nH]c(=O)c2nc3c(nc21)-c1ccccc1C3=O`, the growth in the assay with SR leukemia was 100%; in the assay with RPMI-8226 leukemia it was 108%; in the assay on OVCAR-8 ovarian, 105%; in the assay on OVCAR-5 ovarian, 99.6%; in the assay on OVCAR-4 ovarian, 102%; with SK-OV-3 ovarian, 111%. The growth was 108% with IGROV1 ovarian; 107% in the assay with OVCAR-3 ovarian; 104% in the assay on HS 578T breast; 95.2% in the assay with NCI/ADR-RES ovarian; 103% in the assay with T-47D breast; 104% in the assay on BT-549 breast. Further, the growth was 100% in the assay on MDA-MB-435 melanoma; 105% in the assay on SW-620 colon; 87.2% in the assay with MCF7 breast; 102% with HCT-116 colon; 101% in the assay on HCC-2998 colon; 103% with KM12 colon.

Turning to `CN(C)Cc1ccc(NC(=O)c2cncc(C#Cc3cnc(N)c4ncccc34)c2)cc1C(F)(F)F`, the growth is -4.79% (active) in the assay on SR leukemia; -40.4% (active) with RPMI-8226 leukemia; -32.8% (active) in the assay on OVCAR-8 ovarian; -84.8% (active) in the assay with OVCAR-5 ovarian; -60.1% (active) in the assay on OVCAR-4 ovarian; 105% in the assay with SK-OV-3 ovarian. The growth is 70.8% in the assay with IGROV1 ovarian; 102% in the assay with OVCAR-3 ovarian; 70.5% in the assay on HS 578T breast; 72.4% with NCI/ADR-RES ovarian; 99% in the assay with T-47D breast; 102% in the assay with BT-549 breast. Moreover, the growth with MDA-MB-435 melanoma is -75.1% (active); in the assay with SW-620 colon it was -78.7% (active); with MCF7 breast it was -72.4% (active); in the assay on HCT-116 colon, 47.7%; in the assay with HCC-2998 colon it was 3.86% (active); in the assay on KM12 colon, -40.4% (active).

As to `CN(C)c1ccc([C@@H](C(=O)Nc2cccc([N+](=O)[O-])c2)N(C(=O)c2cc3ccccc3[nH]2)c2cccc([N+](=O)[O-])c2)cc1`, the growth in the assay with SR leukemia was 97%; in the assay with RPMI-8226 leukemia it was 92.6%; in the assay with OVCAR-8 ovarian it was 93.3%; in the assay with OVCAR-5 ovarian, 94.7%; in the assay with OVCAR-4 ovarian, 99.4%; in the assay on SK-OV-3 ovarian it was 103%. The growth in the assay on IGROV1 ovarian was 103%; in the assay on OVCAR-3 ovarian it was 111%; in the assay on HS 578T breast it was 93.5%; in the assay on NCI/ADR-RES ovarian it was 102%; with T-47D breast, 84%; in the assay on BT-549 breast, 95.4%. For the same molecule, the growth was 108% in the assay with MDA-MB-435 melanoma; 98.7% in the assay on SW-620 colon; 89.6% with MCF7 breast; 90.4% with HCT-116 colon; 107% with HCC-2998 colon; 103% in the assay on KM12 colon.

On to `Cc1[nH]n(-c2cccc(Cl)c2)c(=O)c1/C=C1\C=c2ccccc2=CC1=O`, for which the growth is 29.7% in the assay on SR leukemia; 96.4% with RPMI-8226 leukemia; 22.3% in the assay with OVCAR-8 ovarian; 16.9% with OVCAR-5 ovarian; -62.5% (active) in the assay with OVCAR-4 ovarian; 15.3% in the assay on SK-OV-3 ovarian. Moreover, the growth in the assay on IGROV1 ovarian is 33.9%; with OVCAR-3 ovarian, 63.2%; with HS 578T breast it was 82.2%; in the assay with NCI/ADR-RES ovarian it was 75.3%; in the assay on T-47D breast, -7.69% (active); in the assay with BT-549 breast, 90.2%. Further, the growth in the assay on MDA-MB-435 melanoma is 20.7%; with SW-620 colon, 31%; in the assay with MCF7 breast, 8.67% (active); in the assay with HCT-116 colon it was 8.69% (active); with HCC-2998 colon it was -22.2% (active); with KM12 colon it was 21.2%.

For the molecule `O=C(Nc1ccccc1O)c1ccc(CNc2ccnc(C(F)(F)F)c2)cc1`, the growth with SR leukemia is 24.3%; in the assay on RPMI-8226 leukemia, 1.91% (active); with OVCAR-8 ovarian it was 38.8%; with OVCAR-5 ovarian it was 76.6%; in the assay with OVCAR-4 ovarian, 52.5%; with SK-OV-3 ovarian, 58.6%. Besides, the growth with IGROV1 ovarian was 59.9%; in the assay with OVCAR-3 ovarian, 76.2%; in the assay with HS 578T breast, 50%; in the assay with NCI/ADR-RES ovarian, 18.4%; with T-47D breast, 32.1%; in the assay with BT-549 breast it was 47.4%. Further, the growth in the assay with MDA-MB-435 melanoma was 45.3%; in the assay with SW-620 colon it was 72.8%; with MCF7 breast, 50.1%; with HCT-116 colon, 42.2%; with HCC-2998 colon, 99.6%; with KM12 colon, 62.6%.

Take `CC/C(=C(\c1ccc(Cl)cc1)c1ccc(OCCN2CCCCC2)cc1)c1ccc(O)cc1`: the growth with SR leukemia is -11.2% (active); in the assay with RPMI-8226 leukemia, 1.63% (active); in the assay with OVCAR-8 ovarian, 62.6%; in the assay on OVCAR-5 ovarian, 70.4%; with OVCAR-4 ovarian it was 36.7%; in the assay with SK-OV-3 ovarian, 68.1%. Also, the growth with IGROV1 ovarian is 66.8%; in the assay on OVCAR-3 ovarian, 40.4%; with HS 578T breast, 46.5%; with NCI/ADR-RES ovarian, 53.3%; in the assay on T-47D breast, 4.66% (active); with BT-549 breast, 58.3%. In addition, the growth in the assay with MDA-MB-435 melanoma is 2.07% (active); in the assay on SW-620 colon it was -35.7% (active); with MCF7 breast, 3.41% (active); in the assay on HCT-116 colon, -56.5% (active); in the assay with HCC-2998 colon, 37.5%; in the assay on KM12 colon it was 17.5%.

Turning to `O=C1CCCCN1c1ccc(C2=NCCCN2)cc1`, the growth with SR leukemia was 99.8%; in the assay on RPMI-8226 leukemia, 57.4%; in the assay on OVCAR-8 ovarian, 104%; in the assay on OVCAR-5 ovarian it was 95.9%; in the assay on OVCAR-4 ovarian, 91.3%; in the assay on SK-OV-3 ovarian it was 119%. The growth is 95.9% in the assay on IGROV1 ovarian; 83.9% with OVCAR-3 ovarian; 73.2% with HS 578T breast; 103% in the assay on NCI/ADR-RES ovarian; 57.8% with T-47D breast; 89.6% in the assay with BT-549 breast. For the same molecule, the growth with MDA-MB-435 melanoma was 96.9%; with SW-620 colon, 85.7%; in the assay with MCF7 breast, 84.2%; in the assay with HCT-116 colon, 92.1%; in the assay on HCC-2998 colon, 109%; in the assay on KM12 colon, 90%.

As to `Ic1ccc(Nc2nc3nonc3nc2Nc2ccc(I)cc2)cc1`, the growth is -12.6% (active) with SR leukemia; -36.6% (active) in the assay with RPMI-8226 leukemia; 6.55% (active) in the assay with OVCAR-8 ovarian; 34% in the assay on OVCAR-5 ovarian; 19.3% in the assay with OVCAR-4 ovarian; -19.9% (active) in the assay with SK-OV-3 ovarian. For the same molecule, the growth with IGROV1 ovarian is 28.5%; with OVCAR-3 ovarian, 9.01% (active); with HS 578T breast, 19.2%; with NCI/ADR-RES ovarian, 3.09% (active); with T-47D breast, -9.49% (active); in the assay on BT-549 breast, -21.7% (active). For the same molecule, the growth is 6.04% (active) with MDA-MB-435 melanoma; 13.8% in the assay on SW-620 colon; 3.42% (active) in the assay on MCF7 breast; 0.308% (active) with HCT-116 colon; 8.32% (active) with HCC-2998 colon; 7.87% (active) in the assay with KM12 colon.

The values are drawn from PubChem BioAssay (NCI).
